Assay outcomes as filed in PubChem.
Ins promoter up: MIN6 insulin promoter up-regulation | AID 1625 | z-score at 5 µM | 190,000 compounds, 0.3% hits | MIN6 insulin promoter-GFP reporter, high-content imaging; stronger effect = higher value;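 active = z-score above 3 at 5 µM with at least 500 cells counted in the well; inconclusive = wells under 500 cells, flagged as cytotoxic or low count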
Insulin prom inh: TRM-6 insulin promoter activity inhibition; AID 1273; TRM-6 cells (human fetal islet line), insulin promoter-eGFP reporter, imaging; reporter expression induced with tamoxifen; 130,000 compounds, 0.9% hits; inhibition, % at 2 µM;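 active = inhibition above the mean plus 3 SD, with well images judged a real hit on visual review, cut at about 60% in these data, passing the limit was not always enough; inconclusive = inhibition over the cutoff but images rejected on review; inactive = inhibition not above the cutoff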
WT yeast gro inh: growth inhibition of WT yeast, mitochondrial fusion screen. mitochondrial fusion phenotypic screen, WT strain. 190,000 compounds, 2.1% hits. inhibition, % at 10 µM; in the data active = inhibition above about 58%; tested in S. cerevisiae
Autophagy HCS: alters autophagy in cells | MEF GFP-LC3 puncta imaging; test concentration mostly 10 µM | calls only at 10 µM (by protocol) | 190,000 compounds, 0.98% hits | AID 463193;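 active = percentage of spot-positive cells more than 3 SD above its plate mean, without a fluorescence outlier flag or 80% toxicity; inconclusive = no clear call, values can overlap the other calls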
L major viab: inhibitors of Leishmania major promastigote growth; Leishmania major promastigotes, resazurin fluorescence viability; inhibition, % at 10 µM; 200,000 compounds, 9% hits; in the data active = inhibition above about 50%;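 also: promastigotes grown with compound for 44 hours at 28 °C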
Of the large screens only hits and unclear results are named; the others gave an inactive call. In the library only some 11% were active in any assay of this set; here they are far more common.

COc1cc(Br)cc(C2C3=C(CCCC3=O)N(c3ccc(F)cc3)C3=C2C(=O)CCC3)c1O	L major viab 58 (no result: Insulin prom inh)
Cc1ccc(S(=O)(=O)N(Cc2cc3cccc(C)c3[nH]c2=O)c2ccccc2)cc1	none
CCN(CC)S(=O)(=O)c1ccc(OC)c(NC(=O)c2cc(C)on2)c1	none
CSCC(CO)NS(=O)(=O)c1ccc(C)cc1 (stereo unspecified)	none (no result: Insulin prom inh, WT yeast gro inh, Autophagy HCS, L major viab)
Cc1cccc(N2CCN(C(=O)c3cc4c(C)nc5ccccc5c4o3)CC2)c1C	WT yeast gro inh 66.9 (no result: Ins promoter up, Insulin prom inh, Autophagy HCS, L major viab)
CC(C)CCn1c(O)c(N=NC(=O)Cn2ccc(C(F)(F)F)n2)c2ccccc21	L major viab 52.1
CCCCNC(=O)CNC(=S)N(Cc1ccccc1)Cc1cccnc1	none (no result: Ins promoter up, Insulin prom inh)
Cc1sc(NC(=O)Cc2ccc3c(c2)OCO3)nc1-c1ccc2c(c1)CCN2C(=O)c1cccc(F)c1	L major viab 91.2
Cc1noc(C)c1S(=O)(=O)N1CCC(C(=O)NCCN2CCC(C)CC2)CC1	none
COc1ccccc1CNC(=O)C(C)c1ccc([N+](=O)[O-])cc1 (stereo unspecified)	none
Nc1ccc(C(=O)OCc2nc3cc4ccccc4cc3[nH]2)cc1	L major viab 62.6 (no result: Insulin prom inh)
COc1ccc(NS(=O)(=O)c2cccc(C(=O)N/N=C/c3cccs3)c2)cc1	L major viab 53
Cc1ccccc1C(=O)Nc1ccc2nc3n(c(=O)c2c1)CCC3	none (no result: Insulin prom inh)
Oc1ccccc1N=Cc1sc2ccccc2c1Cl	L major viab 57 (no result: Ins promoter up, Insulin prom inh)
Cc1cc(C)c2sc(N(CCCN(C)C)C(=O)CN3C(=O)c4ccccc4C3=O)nc2c1	none (no result: Insulin prom inh)
COc1cccc2c(=O)n(CC(=O)Nc3cccc(F)c3)ccc12	Ins promoter up 3.4 (no result: Insulin prom inh)
CCCCC(=O)Nc1ccc(C(N)=O)cc1	none (no result: Ins promoter up)
COc1ccc(-n2cc(CNCCCn3ccnc3)c(-c3ccccc3Cl)n2)cc1	L major viab 100 (no result: Insulin prom inh)
CCC(=O)NC(=S)Nc1ccc(NC(=O)c2ccc([N+](=O)[O-])cc2Cl)cc1	none (no result: Insulin prom inh)
CC1(C)CC(=O)C(C(=O)/C=C/c2ccco2)C(=O)C1	none
O=C(COC(=O)CCCOc1ccc(Cl)cc1Cl)Nc1cccc(Cl)c1	WT yeast gro inh 70
CCN(Cc1ccccc1)S(=O)(=O)c1nc2nc(C)c(C)c(C)n2n1	none
COC(=O)c1ccc(-c2ccco2)n1Cc1cccc(C)c1	WT yeast gro inh 64
CN(CCCNC(=O)c1cccn2c(=O)c3ccccc3nc12)Cc1ccccc1	L major viab 100 (no result: Insulin prom inh)
C1=C(c2ccccc2)Nc2nnnn2C1	Ins promoter up 3.1
N#CCC(=O)N/N=C/c1cc([N+](=O)[O-])ccc1N1CCOCC1	none
COC(=O)Cc1cn(-c2ncc(C(F)(F)F)cc2Cl)c2ccccc12	WT yeast gro inh 84
Cn1c(-c2ccc(F)cc2)cnc1NCc1ccc(C#N)cc1	L major viab 91.8
CCN1CCN(C(=O)C2(NC(=O)Nc3ccccc3Cl)CCCCC2)CC1	L major viab 55 (no result: Ins promoter up)
NC(=O)N/N=C\c1cc(Br)ccc1O	none
CCOC(=O)C1=C(C)NC(=O)NC1c1ccc(-c2ccc(Cl)cc2)o1 (stereo unspecified)	none (no result: Insulin prom inh)
COC(=O)/C=c1/s/c(=C(/C#N)C(=O)N2CCOCC2)n(-c2ccccc2)c1=O	none
Cc1cc(C)c2nc(C(F)(F)F)nc(NCCCN3CCOCC3)c2c1	L major viab 95
CCN(CC)S(=O)(=O)c1cccc(C(=O)Nc2sc3c(c2C(N)=O)CCCC3)c1	WT yeast gro inh 73
O=C(NCC1CCCO1)C1CCN(C2CCN(C3CCCCCC3)CC2)CC1 (stereo unspecified)	none
CC(=O)Nc1ccc(C(=O)OCC(=O)Nc2ccccc2F)cc1	none
Cc1cc(N(CCO)CCO)nc(-n2nc(C)cc2C)n1	none
O=C(Cn1cccc1C(=O)c1ccccc1)NCCC1=CCCCC1	none
c1ccc(-c2nnc(CSc3nnc(-c4ccncc4)n3Cc3ccco3)o2)cc1	WT yeast gro inh 81.7
CN1CCN(c2ccc(C(=O)c3cn(-c4ccc(F)c(Cl)c4)nn3)cc2)CC1	L major viab 50.0 (no result: Insulin prom inh)
Nc1ccc2c(c1)Cc1cc([N+](=O)[O-])ccc1-2	Autophagy HCS active (no result: Ins promoter up, Insulin prom inh)
COc1ccc(/C=N/OCC(=O)NC(c2ccccc2)c2ccccc2)c(OC)c1	L major viab 100
Oc1ccc(-c2csc(-c3cccnc3)n2)cc1O	none (no result: Insulin prom inh, WT yeast gro inh, Autophagy HCS, L major viab)
CCC(Sc1nc2ccccc2o1)C(=O)Nc1nnc(C)s1 (stereo unspecified)	L major viab 55
